{"source": "PubChem BioAssay", "note": "Unmarked numbers belong to inactive results. Calls of active or inactive are those of the source.", "data": [{"assay": "plasmodial surface anion channel blockers, osmotic lysis – cell-based, P. falciparum Indochina, OD700, 18 h, primary screen (AID 1157)", "conditions": "P. falciparum Indochina infected erythrocytes, osmotic lysis OD700, 18 h; higher = more signal, called active from +8 up or from −8 down", "values": [{"compound": "CN(C)C(=O)[C@]1(Cc2ccccc2N=[N+]=[N-])N=C(c2ccc(OCCCO)cc2)O[C@@H]1c1ccccc1", "z-score": 2.53}, {"compound": "CCCCCC1=C2CNC(CCC)(C(=O)OC)C=C2C(C)C1=O", "note": "(stereo not given)", "z-score": 0.493}, {"compound": "COCCOC(=O)N1C(=O)[C@@]2(c3cc(C#CCCO)ccc31)[C@H](C(=O)N1CCc3cc(OC)c(OC)cc3C1)[C@H]1C(=O)O[C@H](c3ccccc3)[C@H](c3ccccc3)N1[C@@H]2c1ccc(O)cc1", "z-score": 0.222}, {"compound": "O=C(NCc1ccccc1)[C@@]1(Cc2ccccc2)N=C(c2ccc(OCCCO)cc2)O[C@H]1c1ccccc1", "z-score": 0.86}, {"compound": "CC(C)c1ccc(NN2C(C(O)c3cc(C(F)(F)F)cc(C(F)(F)F)c3)C=CC3C(=O)N(c4ccccc4)C(=O)C32)cc1", "note": "(stereo not given)", "z-score": 2.32}, {"compound": "CN1C(=O)[C@]2(Cc3ccccc3)N=C(c3ccc(OCCCO)cc3)O[C@@H]2c2ccccc21", "z-score": 3.54}, {"compound": "CC(C)(C)OC(=O)CC[C@]1(C(=O)NCC(O)CO)COC(c2ccc(OCCCO)cc2)=N1", "note": "(stereo not given in full)", "z-score": 0.619}, {"compound": "CCOC(=O)C[C@H]1[C@H](OC(=O)c2cc3ccccc3oc2=O)[C@@H](NC(=O)Cc2ccc(OC)cc2)c2cc(OCCCO)ccc2N1C(=O)c1ccccc1", "z-score": -2.76}, {"compound": "COc1ccc(CCNC(=O)[C@@]2(Sc3ccc(C)cc3)CC(=O)N(C3CCCCC3)[C@@H]2c2ccc(CO)cc2I)cc1", "z-score": 0.252}, {"compound": "COc1ccc(C(=O)O[C@H]2CC[C@]3(C)C4=C(CCC3C2(C)C)[C@]2(C)CC[C@H]([C@H](C)CCCC(C)C)[C@@]2(C)CC4)cc1", "note": "(stereo not given in full)", "z-score": -1.6}, {"compound": "CCOC(=O)C[C@H]1[C@H](OC(=O)Cc2ccc3c(c2)OCO3)[C@@H](NC(=O)c2ccc3ccccc3c2)c2cc(OCCCO)ccc2N1C(=O)c1ccccc1", "z-score": 0.26}, {"compound": "CCN(CC)c1ccc(N2CC=CC34O[C@@H]5/C=C\\CCCOC(=O)C5[C@H]3C(=O)N(CCO)[C@@H]4C2=O)cc1", "note": "(stereo not given in full)", "z-score": 0.041}, {"compound": "C=CCNC(=O)[C@@H]1[C@H]2C(=O)O[C@H](c3ccccc3)[C@H](c3ccccc3)N2[C@H](c2ccccc2OCCO)[C@@]12C(=O)N(C(=O)OCCOC)c1ccc(C#CCNC(N)=O)cc12", "z-score": 0.466}, {"compound": "O=C1C[C@]2(c3ccc([N+](=O)[O-])cc3)C(=O)N(CCN3CCOCC3)c3cc(CO)ccc3[C@H]2N1C1CCCCC1", "z-score": -0.507}, {"compound": "CN1C(=O)C2C=CC(C(O)C3CC=CCC3)N(NC(=O)OC(C)(C)C)C2C1=O", "note": "(stereo not given)", "z-score": 0.312}, {"compound": "COCCCNC(=O)C1N=C(c2ccc(OCCCO)cc2)N(c2ccccc2)O1", "note": "(stereo not given)", "z-score": 0.325}, {"compound": "C=C(COC)/C(=C/C[C@H](OC(=O)c1ccncc1)c1ccc(OCCO)cc1)c1cnc2ccccc2c1", "z-score": 0.848}, {"compound": "C=CC[C@@]1(C(=O)N(C)C)N=C(c2ccc(OCCCO)cc2)O[C@@H]1c1ccccc1N=[N+]=[N-]", "z-score": "8.39 (active)"}, {"compound": "C=CCOC(=O)[C@H]1[C@@H]2C(=O)O[C@@H](c3ccccc3)[C@@H](c3ccccc3)N2[C@@H](c2ccc(OCCOC(=O)[C@@H]3C[C@@H]4C(=O)N[C@@H](CCCC[N+](C)(C)C)C(=O)N4[C@@H]3c3ccc(O)cc3)cc2)[C@]12C(=O)Nc1ccccc12", "z-score": -1.58}, {"compound": "O=C1NC(=O)C2C1C=CC(C(O)c1cccc3ccccc13)N2Nc1ccccn1", "note": "(stereo not given)", "z-score": 0.899}, {"compound": "COc1ccc(C(=O)Nc2cccc(CN3C(=O)[C@]4(O[C@H](CCO)[C@@H]([Si](C)(C)c5ccc(OC)cc5)[C@@H]4C)c4ccccc43)c2)cc1", "z-score": 1.85}, {"compound": "COC(=O)c1c(CC[C@@H](CO)NC(=O)N2CCC[C@H]2Cn2cc(-c3ccccn3)nn2)oc(C(C)=O)c1C(=O)OC", "z-score": -0.741}, {"compound": "C=CCN1C(=O)[C@]2(O[C@H](CCO)[C@@H]([Si](C)(C)c3ccc(OC)cc3)[C@@H]2C)c2cc(N3C(=O)c4cccc5cccc3c45)ccc21", "z-score": 2.83}, {"compound": "O=C(NCc1ccccc1)[C@@]1(CCS(=O)(=O)c2ccccc2)N=C(c2ccc(OCCCO)cc2)O[C@H]1c1ccccc1", "z-score": 1.99}, {"compound": "CC(C)C(=C=CC[C@@H](O)c1ccccc1OCCO)CCO", "z-score": 0.428}, {"compound": "O=C(NCC(F)(F)F)[C@@H]1c2ccccc2C(=O)N(C2CCCCC2)[C@H]1c1ccc(CO)cc1", "z-score": 0.18}, {"compound": "CN1C(=O)C2C=CC(C(O)c3cccs3)N(Nc3ccccc3)C2C1=O", "note": "(stereo not given)", "z-score": 0.731}, {"compound": "COc1cc2c(cc1O)C(C1CC1)N(Cc1cc3c(cc1Br)OCO3)CC2", "note": "(stereo not given)", "z-score": 0.72}, {"compound": "COCCOC(=O)N1C(=O)[C@@]2(c3cc(C#CCCO)ccc31)[C@H](c1ccc(OCCO)cc1)N1[C@H](c3ccccc3)[C@H](c3ccccc3)OC(=O)[C@H]1[C@@H]2C(=O)N1CCN(c2ncccn2)CC1", "z-score": 0.411}, {"compound": "O=C1O[C@H](c2ccccc2)[C@H](c2ccccc2)N2[C@H]1[C@@H](C(=O)NC[C@H](O)c1ccccc1)[C@]1(C(=O)Nc3ccccc31)[C@H]2c1ccc(OCCO)cc1", "z-score": 1.47}, {"compound": "O=C1c2ccccc2[C@](Cc2ccccc2I)(C(=O)NC2CC2)[C@H](c2ccc(CO)cc2)N1C1CCCCC1", "z-score": 1.36}, {"compound": "CC(=O)NCCCC[C@@H]1NC(=O)[C@@H]2C[C@H](C(=O)NCCCCCCNC(=O)CS)[C@H](c3cccc(OCCO)c3)N2C1=O", "z-score": 0.351}, {"compound": "COCCOC(=O)N1C(=O)[C@@]2(c3cc(C#CC4=CCCCC4)ccc31)[C@H](C(=O)N1CCc3cc(OC)c(OC)cc3C1)[C@H]1C(=O)O[C@H](c3ccccc3)[C@H](c3ccccc3)N1[C@@H]2c1ccc(OCCO)cc1", "z-score": 0.801}, {"compound": "COCCOC(=O)N1C(=O)[C@@]2(c3cc(C#CC4=CCCCC4)ccc31)[C@H](C(=O)Nc1nc3ccccc3s1)[C@H]1C(=O)O[C@H](c3ccccc3)[C@H](c3ccccc3)N1[C@@H]2c1ccccc1OCCO", "z-score": 0.436}, {"compound": "COc1ccc(C(O)C2C=CC3C(=O)N(c4ccccc4)C(=O)C3N2Nc2ccc(C(C)C)cc2)cc1OCc1ccccc1", "note": "(stereo not given)", "z-score": 1.47}]}]}
